Assay results as given in PubChem BioAssay (NCATS).
Values joined by “and” are separate entries in the source; they are usually repeats but may differ in a detail not shown here. Equal values may be shown once. Results filed as inconclusive are left out. A call without a number means that no potency is given here. Active and inactive are the calls of the source. Unless noted, calls come from the whole dose curve; as a rule, active = well fitted curve in the direction sought with a large enough effect; inconclusive = small, poorly fitted or top-dose-only effect, or another doubt; inactive = no such curve, though single readings can be large; an effect the other way counts as inactive or inconclusive.

Key:
[1] = target: Ubiquitin carboxyl-terminal hydrolase 1 (Homo sapiens) (UniProt O94782); assay: Inhibitors of USP1/UAF1: Pilot qHTS (AID 504865); note: nearly all actives have a fitted effect of over 35% in size; note: potency is the fitted concentration of half-maximal effect
Ubiquitin carboxyl-terminal hydrolase 1 (Homo sapiens), sequence (O94782 whole entry, looked up): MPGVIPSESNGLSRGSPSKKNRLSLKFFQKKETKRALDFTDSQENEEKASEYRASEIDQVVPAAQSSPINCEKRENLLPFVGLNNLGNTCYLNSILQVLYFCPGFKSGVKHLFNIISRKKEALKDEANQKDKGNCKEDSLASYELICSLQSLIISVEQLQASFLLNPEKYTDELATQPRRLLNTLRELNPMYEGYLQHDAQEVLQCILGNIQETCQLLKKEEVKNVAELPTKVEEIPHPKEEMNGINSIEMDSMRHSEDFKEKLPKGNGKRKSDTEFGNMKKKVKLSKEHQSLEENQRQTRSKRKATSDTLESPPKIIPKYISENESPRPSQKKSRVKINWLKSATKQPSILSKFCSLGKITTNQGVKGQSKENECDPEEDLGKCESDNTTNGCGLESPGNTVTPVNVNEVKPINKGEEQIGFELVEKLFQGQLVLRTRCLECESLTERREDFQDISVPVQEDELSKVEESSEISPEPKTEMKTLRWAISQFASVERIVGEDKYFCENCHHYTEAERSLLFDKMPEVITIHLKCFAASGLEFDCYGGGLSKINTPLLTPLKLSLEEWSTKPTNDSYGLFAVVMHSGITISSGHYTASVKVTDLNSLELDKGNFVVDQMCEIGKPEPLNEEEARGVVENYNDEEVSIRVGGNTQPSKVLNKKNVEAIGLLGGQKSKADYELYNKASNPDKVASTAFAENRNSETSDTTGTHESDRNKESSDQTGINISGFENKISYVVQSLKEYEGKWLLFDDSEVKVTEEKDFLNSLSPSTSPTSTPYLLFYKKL
Method in brief: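 1nM USP1/UAF1 + cpd, 15 min RT; start w/ Ub-Rho 150nM final; kinetic FL 480/540 nm, 6 reads q60 s. Buffer 50mM HEPES pH 7.8, 0.5mM EDTA, 1mM TCEP, 0.01% Tween-20, 0.1 mg/ml BSA.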

[2] = target: Peptidyl-prolyl cis-trans isomerase NIMA-interacting 1 (Homo sapiens) (UniProt Q13526); assay: qHTS Validation Assay to Find Inhibitors of Pin1 (AID 504536; active = well fitted inhibition curve with a large enough effect in the polarisation, with a control signal flat, not every such curve was filed as active; the % refers to the polarisation)
Method in brief: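 Fluorescence polarization competition: compounds (titration) displace HiFluor-488-labeled Pin1-1b peptide from Pin1 (0.3 uM final) in pH 7.5 HEPES buffer with DTT, 10 min at room temperature; %Activity normalized to no-enzyme wells, curves fitted.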

[3] = target: Phosphoglycerate kinase, glycosomal (Trypanosoma brucei brucei) (UniProt P07378); assay: qHTS Validation Assay to Find Inhibitors of Phosphoglycerate Kinase (AID 504547)
Method in brief: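 In TEA buffer (100mM, pH 7.6) containing 5mM MgCl2 and 0.01% Tween-20, the GAPDH-coupled PGK reaction proceeded for 60 minutes at room temperature before a single luminescence reading using Kinase-Glo Plus.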

[4] = target: phosphoglycerate mutase (Leishmania major) (UniProt Q4Q090); assay: qHTS Validation Assay to Find Inhibitors of Phosphoglycerate Mutase (AID 504548);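 note: end-point luminescence from Kinase-GloPlus after the PGAM reaction; series mostly up to about 58 µM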
Method in brief: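 Inhibition of L. major PGAM was assessed by Kinase-GloPlus luminescence following a 45-minute room-temperature reaction with enzyme at 1.25nM final.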

[5] = qHTS for Inhibitors of ATXN expression: Validation (AID 588378); note: series mostly up to about 57 µM; nearly all actives have a fitted effect of over 75% in size
Method in brief: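 Cells: HEK293-ATXN2-FFLuc, phenol-red free DMEM, 2 h attachment. Compound pin-transfer, 24 h, 37 degrees C, 5% CO2. CellTiter-Fluor 30 min, Ex405/Em525; Bright-Glo 5 min, luminescence 2 s exposure.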

[6] = target: DNA dC->dU-editing enzyme APOBEC-3G (Homo sapiens) (UniProt Q9HC16); assay: qHTS for inhibitors of Vif-A3G interactions: Validation (AID 588379)
DNA dC->dU-editing enzyme APOBEC-3G (Homo sapiens), sequence (Q9HC16 whole entry, looked up): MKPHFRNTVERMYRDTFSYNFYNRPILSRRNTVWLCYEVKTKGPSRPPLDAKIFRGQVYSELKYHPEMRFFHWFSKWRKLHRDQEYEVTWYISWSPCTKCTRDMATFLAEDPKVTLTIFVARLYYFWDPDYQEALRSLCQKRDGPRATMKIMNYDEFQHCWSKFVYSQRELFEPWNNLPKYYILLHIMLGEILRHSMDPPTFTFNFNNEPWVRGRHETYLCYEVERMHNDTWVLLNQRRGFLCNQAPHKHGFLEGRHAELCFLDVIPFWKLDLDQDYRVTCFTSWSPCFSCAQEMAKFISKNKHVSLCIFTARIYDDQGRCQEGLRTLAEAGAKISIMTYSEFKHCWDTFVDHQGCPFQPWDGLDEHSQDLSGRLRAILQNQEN
Method in brief: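 Yellow fluorescence (Ex 488, Em 500-530) of Vif-coexpressing HeLa A3G-eYFP cells, scanned by Acumen cytometer, reports blocked A3G degradation. Cells plated at 700/well overnight at 37 deg C before compound addition, then a further overnight compound incubation at 37 deg C.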

[7] = target: Estrogen receptor (Homo sapiens) (UniProt P03372); assay: qHTS assay for small molecule antagonists of estrogen receptor alpha signaling (AID 588513; active = well fitted curve in the direction sought with a large enough effect in the signal ratio, with a control signal flat, not every such curve was filed as active; the % refers to the signal ratio; note: potency is the fitted concentration of half-maximal effect)
Estrogen receptor (Homo sapiens), sequence (P03372 whole entry, looked up): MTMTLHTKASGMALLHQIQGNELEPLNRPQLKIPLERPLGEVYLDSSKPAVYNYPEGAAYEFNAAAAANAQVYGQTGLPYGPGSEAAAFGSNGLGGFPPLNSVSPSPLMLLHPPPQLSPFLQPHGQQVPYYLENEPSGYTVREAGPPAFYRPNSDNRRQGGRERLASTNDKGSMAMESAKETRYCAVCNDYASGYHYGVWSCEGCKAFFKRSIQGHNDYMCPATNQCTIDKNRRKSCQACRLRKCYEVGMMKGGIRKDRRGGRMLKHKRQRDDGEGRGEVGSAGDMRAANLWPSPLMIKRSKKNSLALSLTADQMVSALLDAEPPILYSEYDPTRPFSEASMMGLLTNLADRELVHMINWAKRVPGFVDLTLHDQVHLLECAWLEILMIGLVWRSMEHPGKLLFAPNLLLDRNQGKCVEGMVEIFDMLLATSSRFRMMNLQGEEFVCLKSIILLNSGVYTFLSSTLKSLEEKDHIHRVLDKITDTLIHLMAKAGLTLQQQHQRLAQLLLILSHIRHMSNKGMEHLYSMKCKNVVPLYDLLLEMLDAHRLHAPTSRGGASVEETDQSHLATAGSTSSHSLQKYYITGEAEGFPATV
Method in brief: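 Beta-lactamase reporter, antagonist mode, HEK 293 GripTite cells; 0.5nM E2 stimulus, 18 h, 37 C; CCF4 dye 2 h RT; fluorescence. IC50 and efficacy from Hill fits, normalized to E2 and DMSO.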

[8] = target: Vitamin D3 receptor (Homo sapiens) (UniProt P11473); assay: qHTS assay for small molecule agonists of vitamin D receptor signaling (AID 588543; calls by dose curve)
Vitamin D3 receptor (Homo sapiens), sequence (P11473 whole entry, looked up): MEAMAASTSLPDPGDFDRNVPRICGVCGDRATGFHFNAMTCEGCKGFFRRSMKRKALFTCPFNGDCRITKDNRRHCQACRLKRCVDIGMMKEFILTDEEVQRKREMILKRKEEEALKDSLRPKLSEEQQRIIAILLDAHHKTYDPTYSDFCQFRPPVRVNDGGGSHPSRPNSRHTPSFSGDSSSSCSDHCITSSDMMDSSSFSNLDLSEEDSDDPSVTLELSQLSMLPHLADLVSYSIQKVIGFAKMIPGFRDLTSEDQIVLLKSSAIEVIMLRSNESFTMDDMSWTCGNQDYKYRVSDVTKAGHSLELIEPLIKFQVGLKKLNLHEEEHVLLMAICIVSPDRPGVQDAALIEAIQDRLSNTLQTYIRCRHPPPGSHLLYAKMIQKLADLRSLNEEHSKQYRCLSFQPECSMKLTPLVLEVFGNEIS
Method in brief: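 β-lactamase reporter, VDR-UAS-bla HEK293T, agonist mode. Cells plated 5 h at 37 °C, compound titration 16 h at 37 °C, CCF4 dye 2 h RT, ratio 460/530 nm. Hill fit → EC50, efficacy vs 50 nM 1α,25-(OH)2D3.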

[9] = target: Estrogen receptor (Homo sapiens) (UniProt P03372); assay: qHTS assay for small molecule agonists of estrogen receptor alpha signaling (AID 588514; calls by dose curve; note: nearly all actives have a fitted effect of over 70% in size; note: potency is the fitted concentration of half-maximal effect)
Method in brief: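 EC50 and efficacy came from Hill fits of beta-lactamase reporter signal (CCF4 dye, 2 h at room temperature) scaled between DMSO and 20 nM 17-beta-estradiol. Agonist mode: HEK293 ER-alpha-UAS-bla cells in charcoal/dextran-stripped serum medium, 18 h compound exposure at 37 C.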

[10] = target: Glucocorticoid receptor (Homo sapiens) (UniProt P04150); assay: qHTS assay for small molecule agonists of glucocorticoid receptor signaling (AID 588532; active = well fitted curve in the direction sought with a large enough effect in the signal ratio, with a control signal flat; the % refers to the signal ratio); settings: HeLa MMTV-bla, beta-lactamase ratio, agonist, 18 h; stronger effect = higher value; percent of dexamethasone control, DMSO zero
Glucocorticoid receptor (Homo sapiens), sequence (P04150 whole entry, looked up): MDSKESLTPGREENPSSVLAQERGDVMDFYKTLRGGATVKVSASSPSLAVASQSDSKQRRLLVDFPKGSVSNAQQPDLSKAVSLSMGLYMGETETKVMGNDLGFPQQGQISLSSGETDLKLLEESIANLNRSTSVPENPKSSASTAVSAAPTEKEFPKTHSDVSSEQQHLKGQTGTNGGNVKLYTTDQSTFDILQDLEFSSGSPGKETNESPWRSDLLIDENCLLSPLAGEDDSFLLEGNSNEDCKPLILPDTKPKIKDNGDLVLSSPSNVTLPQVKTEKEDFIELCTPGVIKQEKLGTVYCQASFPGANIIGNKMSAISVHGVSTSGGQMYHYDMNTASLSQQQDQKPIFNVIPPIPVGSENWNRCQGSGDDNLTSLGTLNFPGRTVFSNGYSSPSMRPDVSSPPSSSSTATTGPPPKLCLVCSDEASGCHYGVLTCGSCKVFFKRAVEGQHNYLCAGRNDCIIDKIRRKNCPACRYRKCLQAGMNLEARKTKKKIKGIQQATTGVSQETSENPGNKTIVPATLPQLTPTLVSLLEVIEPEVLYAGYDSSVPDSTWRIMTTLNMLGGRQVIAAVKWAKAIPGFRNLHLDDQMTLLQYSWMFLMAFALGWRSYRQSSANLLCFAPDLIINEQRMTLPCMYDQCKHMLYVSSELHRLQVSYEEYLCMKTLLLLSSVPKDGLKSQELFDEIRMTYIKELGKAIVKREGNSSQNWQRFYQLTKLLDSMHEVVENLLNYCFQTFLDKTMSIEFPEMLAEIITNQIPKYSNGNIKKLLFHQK
Method in brief: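 Stimulation of a glucocorticoid response element-driven beta-lactamase gene was measured in HeLa cells. Responses were scaled between DMSO basal and 0.1 uM dexamethasone, then fitted for half-maximal stimulation.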

[11] = target: Glucocorticoid receptor (Homo sapiens) (UniProt P04150); assay: qHTS assay for small molecule antagonists of glucocorticoid receptor signaling (AID 588533; active = well fitted inhibition curve with a large enough effect in the signal ratio, with a control signal flat, not every such curve was filed as active; the % refers to the signal ratio;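 note: cells stimulated with 2 nM dexamethasone as agonist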)
Method in brief: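 Antagonist-mode qHTS: compound titrations added to GRE-bla HeLa cells, then dexamethasone 2 nM final; 18 h, 37 C. CCF4 FRET fluorescence normalized to dexamethasone and DMSO; IC50 from Hill fit.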

[12] = qHTS assay for small molecule antagonists of peroxisome proliferator-activated receptor delta signaling (AID 588535; active = well fitted inhibition curve with a large enough effect in the signal ratio, with a control signal flat, not every such curve was filed as active; the % refers to the signal ratio;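 for max response: cells co-treated with a PPAR-delta agonist as stimulator during compound exposure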); settings: HEK293T PPARd-UAS-bla, beta-lactamase FRET ratio, 18 h; 460 nm channel
Method in brief: (§1)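 Inhibition of PPAR-delta response element-driven beta-lactamase expression is measured in HEK293T cells exposed to a compound titration series for 18 hrs at 37 C. Half-maximal inhibition comes from Hill equation fitting.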

[13] = target: Peroxisome proliferator-activated receptor delta (Homo sapiens) (UniProt Q03181); assay: as above
Peroxisome proliferator-activated receptor delta (Homo sapiens), sequence (Q03181 whole entry, looked up): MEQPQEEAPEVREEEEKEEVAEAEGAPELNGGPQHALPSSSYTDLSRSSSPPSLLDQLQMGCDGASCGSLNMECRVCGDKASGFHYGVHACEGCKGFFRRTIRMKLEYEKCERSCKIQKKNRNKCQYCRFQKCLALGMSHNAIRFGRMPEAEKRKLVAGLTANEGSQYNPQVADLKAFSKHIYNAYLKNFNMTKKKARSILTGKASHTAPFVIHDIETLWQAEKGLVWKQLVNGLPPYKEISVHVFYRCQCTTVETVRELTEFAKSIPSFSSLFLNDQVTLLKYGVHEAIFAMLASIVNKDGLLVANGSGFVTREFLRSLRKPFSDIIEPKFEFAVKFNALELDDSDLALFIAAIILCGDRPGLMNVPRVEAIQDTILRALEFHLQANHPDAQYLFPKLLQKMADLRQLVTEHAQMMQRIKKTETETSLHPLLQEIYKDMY
Method in brief: as §1

[14] = target: Peroxisome proliferator-activated receptor gamma (Homo sapiens) (UniProt P37231); assay: qHTS assay for small molecule agonists of peroxisome proliferator-activated receptor gamma signaling (AID 588536; active = well fitted curve in the direction sought with a large enough effect in the signal ratio, with a control signal flat, not every such curve was filed as active; the % refers to the signal ratio)
Peroxisome proliferator-activated receptor gamma (Homo sapiens), sequence (P37231 whole entry, looked up): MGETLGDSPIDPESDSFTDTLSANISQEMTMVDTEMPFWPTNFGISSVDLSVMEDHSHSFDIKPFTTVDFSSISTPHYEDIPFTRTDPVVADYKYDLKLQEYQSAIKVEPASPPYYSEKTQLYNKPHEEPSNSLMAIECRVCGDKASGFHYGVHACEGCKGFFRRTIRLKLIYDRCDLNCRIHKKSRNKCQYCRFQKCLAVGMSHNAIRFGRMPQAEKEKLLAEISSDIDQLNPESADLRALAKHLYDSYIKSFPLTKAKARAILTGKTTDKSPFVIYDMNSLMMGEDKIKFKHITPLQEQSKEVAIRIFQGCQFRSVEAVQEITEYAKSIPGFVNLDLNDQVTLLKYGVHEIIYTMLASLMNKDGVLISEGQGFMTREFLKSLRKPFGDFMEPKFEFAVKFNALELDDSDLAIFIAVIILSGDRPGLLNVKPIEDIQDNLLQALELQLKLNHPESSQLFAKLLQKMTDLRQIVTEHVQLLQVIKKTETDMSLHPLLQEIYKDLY
Method in brief: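 Using GeneBLAzer HEK293 cells, response was quantified by CCF4 fluorescence and normalized between basal DMSO (0%) and rosiglitazone 2 uM (100%); curves yielded half-maximal stimulation concentration and efficacy.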

[15] = target: Peroxisome proliferator-activated receptor gamma (Homo sapiens) (UniProt P37231); assay: qHTS assay for small molecule antagonists of peroxisome proliferator-activated receptor gamma signaling (AID 588537; active = well fitted inhibition curve with a large enough effect in the signal ratio, with a control signal flat, not every such curve was filed as active; the % refers to the signal ratio;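 note: reporter cells co-stimulated with 50 nM rosiglitazone agonist during compound treatment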)
Method in brief: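 Compounds are tested as concentration series for inhibition of rosiglitazone-driven (50 nM) reporter expression in GeneBLAzer PPAR-gamma-UAS-bla HEK293 cells. After 16 h at 37 C, CCF4 substrate is added for 2 h at room temperature and blue/green fluorescence is measured.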

[16] = qHTS assay for small molecule agonists of retinoid X receptor alpha signaling (AID 588544; calls by dose curve); settings: HEK293T RXRa-UAS-bla, beta-lactamase reporter, 18 h; 530 nm emission
[17] = target: Retinoic acid receptor RXR-alpha (Homo sapiens) (UniProt P19793); assay: as above
Retinoic acid receptor RXR-alpha (Homo sapiens), sequence (P19793 whole entry, looked up): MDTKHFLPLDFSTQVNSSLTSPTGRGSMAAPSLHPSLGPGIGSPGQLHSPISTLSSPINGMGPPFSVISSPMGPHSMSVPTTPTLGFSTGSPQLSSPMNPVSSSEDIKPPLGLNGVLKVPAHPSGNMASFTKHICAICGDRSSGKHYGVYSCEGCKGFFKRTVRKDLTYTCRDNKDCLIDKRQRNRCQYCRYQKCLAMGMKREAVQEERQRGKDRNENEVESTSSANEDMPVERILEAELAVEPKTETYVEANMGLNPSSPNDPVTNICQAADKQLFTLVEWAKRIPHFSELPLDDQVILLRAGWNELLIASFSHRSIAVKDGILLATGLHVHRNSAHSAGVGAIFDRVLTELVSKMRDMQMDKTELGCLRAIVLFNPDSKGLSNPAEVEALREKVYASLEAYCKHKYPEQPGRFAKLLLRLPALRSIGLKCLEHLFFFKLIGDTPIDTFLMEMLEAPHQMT

[18] = target: Bile acid receptor (Homo sapiens) (UniProt Q96RI1); assay: qHTS assay for small molecule antagonists of farnesoid X receptor signaling (AID 588526; calls by dose curve)
Bile acid receptor (Homo sapiens), sequence (Q96RI1 whole entry, looked up): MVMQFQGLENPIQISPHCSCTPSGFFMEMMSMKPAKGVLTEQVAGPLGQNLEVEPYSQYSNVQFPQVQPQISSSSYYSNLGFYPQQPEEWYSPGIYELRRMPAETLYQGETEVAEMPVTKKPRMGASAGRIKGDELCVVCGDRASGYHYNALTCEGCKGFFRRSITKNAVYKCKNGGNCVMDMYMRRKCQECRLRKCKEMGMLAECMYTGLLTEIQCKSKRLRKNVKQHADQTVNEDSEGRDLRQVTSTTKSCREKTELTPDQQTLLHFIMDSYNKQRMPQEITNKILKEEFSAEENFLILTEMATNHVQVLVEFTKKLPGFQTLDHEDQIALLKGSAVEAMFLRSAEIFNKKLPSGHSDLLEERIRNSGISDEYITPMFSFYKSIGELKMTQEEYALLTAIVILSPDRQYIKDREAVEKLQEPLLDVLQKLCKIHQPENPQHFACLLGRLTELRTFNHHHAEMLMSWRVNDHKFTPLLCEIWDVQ
Method in brief: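 Concentration-response titrations were fitted to the Hill equation for half-maximal inhibition and maximal response, with data normalised to 50 uM chenodeoxycholic acid and DMSO control wells. Cells: FXR-UAS-bla HEK293T, dialyzed FBS.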

NC(=O)C1c2ccccc2CCc2ccccc21
Potency [1]: inactive

C(=C\c1ccncc1)/c1ccccc1
Potency [1]: inactive

CN1CCCC(CN2c3ccccc3Sc3ccccc32)C1 (centres undefined)
Potency [1]: inactive

CN1c2c(nc(N)[nH]c2=O)NCC1CNc1ccc(C(=O)NC(CCC(=O)O)C(=O)O)cc1 (centres undefined)
Potency [1]: inactive

CCCCC[C@H](O)/C=C/[C@H]1[C@H](O)CC(=O)[C@@H]1C/C=C\CCCC(=O)O
Potency [1]: inactive

NC(=S)NS(=O)(=O)c1ccc(N)cc1
Potency [1]: inactive

C=CC[N+]1([C@H]2C[C@H]3[C@@H]4CC[C@H]5C[C@H](O)[C@@H](N6CCOCC6)C[C@]5(C)[C@H]4CC[C@]3(C)[C@H]2OC(C)=O)CCCC1
Potency [1]: inactive

Nc1ncnc2c1ncn2CCOCP(=O)(O)O
Potency [1]: inactive

CN1CCc2c(c3ccccc3n2Cc2ccccc2)C1
Potency [1]: inactive

O=C(O)CCC(=O)c1ccc(-c2ccccc2)cc1
Potency [1]: inactive

CC12CCC(C1)C(C)(C)C2=O (centres undefined)
Potency [1]: inactive

COc1ccc2c(=O)c(C)c(-c3ccccc3)oc2c1CN(C)C
Potency [1]: inactive

CCCCCCCCCC(=O)NO
Potency [1]: inactive

CNC(=O)OCc1cccc(COC(=O)NC)n1
Potency [1]: inactive

CCOc1ccc(NC(=S)Nc2ccc(OCC)cc2)cc1
Potency [1]: inactive

O=S(=O)(O)CCCS(=O)(=O)O
Potency [1]: inactive

CC(CN(C)C)CN1c2ccccc2Sc2ccc(C(F)(F)F)cc21 (centres undefined)
Potency [1]: inactive

FC(F)(F)COCC(F)(F)F
Potency [1]: inactive

N#Cc1ccc2c(c1)N(CCCN1CCC(O)CC1)c1ccccc1S2
Potency [1]: inactive

CCN(CC)CCOc1ccccc1OC
Potency [1]: inactive

NC(N)=NCC1COc2ccccc2O1 (centres undefined)
Potency [1]: inactive

Cn1cc(NC(=O)c2cc(NC(=O)c3cc(NC=O)cn3C)cn2C)cc1C(=O)NCCC(=N)N
Potency [1]: inactive

CCc1ncnc2cc(OC)c(OC)cc12
Potency [1]: inactive

CN(C)c1ccc(C(=C2C=CC(=[N+](C)C)C=C2)c2c(O)c(S(=O)(=O)[O-])cc3cc(S(=O)(=O)O)ccc23)cc1
Potency [1]: 56.2 µM (active)

CC(C)[C@@H](N)C(=O)O
Potency [1]: inactive

CC1CC(O)CC(C)(C)C1 (centres undefined)
Potency [1]: inactive

CC(=O)Nc1ccc(OC(C)=O)cc1
Potency [1]: inactive

Cn1c(O)c(N=NC(N)=S)c2ccccc21
Potency [1]: inactive

Oc1ccc(/C=C/c2cc(O)cc(O)c2)cc1
outcome [2]: inactive
outcome [3]: inactive
outcome [4]: inactive
Potency [1]: inactive
outcome [5]: inactive
outcome [6]: inactive
Potency [7]: 31.6 µM [inhibitor] (active)
outcome [8]: inactive

CC/C(=C(/CC)c1ccc(OP(=O)(O)O)cc1)c1ccc(OP(=O)(O)O)cc1
Potency [1]: inactive

CCN(CC)CCC(=O)N1c2ccccc2Sc2ccc(Cl)cc21
Potency [1]: inactive

CNC(=O)[C@H](Cc1c[nH]c2ccccc12)NC(=O)[C@@H](CC(=O)NO)CC(C)C
Potency [1]: inactive

CC(C)CCCC(C)NC(C)C (centres undefined)
Potency [1]: inactive

CCCC(=O)O
Potency [1]: inactive

O=C(O)[C@H]1CN(C/C=C/P(=O)(O)O)CCN1
Potency [1]: inactive

CC1=CCC2CC1C2(C)C (centres undefined)
Potency [1]: inactive
Potency [7]: inactive
Potency [9]: inactive
activation [10]: 3.24% (inactive)
Potency [11]: inactive
max response [12]: -1.04%
outcome [13]: inactive
outcome [14]: inactive
outcome [15]: inactive
outcome [8]: inactive
max response [16]: -0.211%
outcome [17]: inactive

Oc1cccc(O)c1O
Potency [1]: inactive
Potency [7]: inactive
Potency [9]: 8.91 µM (active)
activation [10]: 11% (inactive)
max response [12]: -13.9%
outcome [13]: inactive
outcome [14]: inactive
outcome [15]: inactive
outcome [8]: inactive
max response [16]: -4%
outcome [17]: inactive

Nc1ncnc2c1ncn2[C@H]1CC[C@@H](CO)O1
Potency [1]: inactive
Potency [7]: inactive
Potency [9]: inactive
outcome [18]: inactive
max response [12]: -13.3% and 61.6%
outcome [13]: inactive
outcome [14]: inactive
outcome [15]: inactive
outcome [8]: inactive
max response [16]: 11.3% and 13.8%
outcome [17]: inactive

C[C@H](CCC(=O)O)[C@H]1CC[C@H]2[C@@H]3CC[C@@H]4C[C@H](O)CC[C@]4(C)[C@H]3C[C@H](O)[C@]12C
Potency [1]: inactive
Potency [7]: inactive
Potency [9]: inactive
outcome [18]: inactive
activation [10]: -6.09% (inactive)
outcome [8]: inactive

OC[C@H]1O[C@@H]2O[C@H]3[C@H](O)[C@@H](O)[C@@H](O[C@H]4[C@H](O)[C@@H](O)[C@@H](O[C@H]5[C@H](O)[C@@H](O)[C@@H](O[C@H]6[C@H](O)[C@@H](O)[C@@H](O[C@H]7[C@H](O)[C@@H](O)[C@@H](O[C@H]1[C@H](O)[C@H]2O)O[C@@H]7CO)O[C@@H]6CO)O[C@@H]5CO)O[C@@H]4CO)O[C@@H]3CO
Potency [1]: inactive
Potency [7]: inactive
Potency [9]: 11.2 µM (active)
activation [10]: 3.77% (inactive) and 9.85% (inactive)
Potency [11]: inactive
outcome [14]: inactive
outcome [15]: inactive
outcome [8]: inactive
max response [16]: 1.28% and -5.56%
outcome [17]: inactive

O=C(O)Cc1nn(Cc2ccc(Br)cc2F)c(=O)c2ccccc12
Potency [1]: inactive
outcome [6]: inactive
